tested on: CG7945; assay: MAPPIT interaction score (arbitrary units); higher = stronger binary interaction signal, active = hit call of the paper; settings: MAPPIT configuration: N-C; pair source set: Lit-BM-16;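 active = MAPPIT score above the 99th percentile of random reference set scores in the same batch; inactive = at or below it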
Procedure: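 MAPPIT in HEK293T cells: Drosophila bait and prey ORFs (from the FlyBi ORF collection) were co-transfected in quadruplicate, with two wells stimulated by erythropoietin. Interaction-dependent JAK-STAT activation was read out with a STAT-responsive firefly luciferase reporter. Positive calls use the 99th percentile of random reference set (RRS) scores within each batch […]. Batches Dvs01 and Dvs02 used the N-N configuration and Dvs04 the N-C configuration. Pairs come from FlyBi screens, CuraGen, DPiM, Finley Y2H, Lit-BM-16, Lit-BS-16 and RRS.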
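Note: HEK293T cells with Epo stimulation, STAT-responsive firefly luciferase reporter, fold induction versus unstimulated cells divided by the larger fold induction of two negative controls lacking either bait or prey.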

Substance | MAPPIT interaction score
DnaJ-1 | 1.15 (inactive)
